Reference: PubChem BioAssay (NCI)
About 83,000 compounds went through this panel and 20% of them were active in at least one assay; those are over-represented in the sample as a whole.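 Percent growth is the endpoint: 0 to 100 indicates growth inhibition (40 means 60% inhibition), 0 means no net growth, and negative values indicate cell death.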 Active and inactive are the calls of the source. The calls were made as follows: active = growth percent below 10; inactive = the rest.

Legend:
Assay in all cases: NCI-60 one-dose screen, 48 h (100 = growth as untreated, 0 = no growth, -100 = all killed)
Conditions in all cases: 10 µM unless noted
SR leukemia = tested on: SR leukemia
RPMI-8226 leukemia = tested on: RPMI-8226 leukemia
OVCAR-8 ovarian = tested on: OVCAR-8 ovarian
OVCAR-5 ovarian = tested on: OVCAR-5 ovarian
OVCAR-4 ovarian = tested on: OVCAR-4 ovarian
SK-OV-3 ovarian = tested on: SK-OV-3 ovarian
IGROV1 ovarian = tested on: IGROV1 ovarian
OVCAR-3 ovarian = tested on: OVCAR-3 ovarian
HS 578T breast = tested on: HS 578T breast
NCI/ADR-RES ovarian = tested on: NCI/ADR-RES ovarian

Measured: growth

Cc1cccc(NC(=O)Cn2cc(CN3CCN(c4ccnc5cc(Cl)ccc45)CC3)nn2)c1
inactive: SR leukemia 78% | RPMI-8226 leukemia 63.7% | OVCAR-8 ovarian 92.7% | OVCAR-5 ovarian 96.8% | OVCAR-4 ovarian 78.1% | SK-OV-3 ovarian 76.6% | IGROV1 ovarian 89.1% | OVCAR-3 ovarian 91.1% | HS 578T breast 85.1% | NCI/ADR-RES ovarian 91.3%

Nc1ccc(Br)cc1C(F)(F)F
inactive: SR leukemia 112% | RPMI-8226 leukemia 115% | OVCAR-8 ovarian 100% | OVCAR-5 ovarian 94.9% | OVCAR-4 ovarian 124% | SK-OV-3 ovarian 103% | IGROV1 ovarian 114% | OVCAR-3 ovarian 120% | HS 578T breast 113% | NCI/ADR-RES ovarian 106%

COc1ccc(-c2nc3c(c(-c4ccc(Cl)cc4)nn3-c3ccccc3)c(-c3ccccc3)c2C#N)cc1
inactive: SR leukemia 114% | RPMI-8226 leukemia 106% | OVCAR-8 ovarian 100% | OVCAR-5 ovarian 103% | OVCAR-4 ovarian 116% | SK-OV-3 ovarian 122% | IGROV1 ovarian 111% | OVCAR-3 ovarian 111% | HS 578T breast 114% | NCI/ADR-RES ovarian 108%

O=[N+]([O-])c1c(O)c(Cl)cc(Cl)c1Cl
inactive: SR leukemia 87.9% | RPMI-8226 leukemia 97.9% | OVCAR-8 ovarian 101% | OVCAR-5 ovarian 91.6% | OVCAR-4 ovarian 109% | SK-OV-3 ovarian 99.2% | IGROV1 ovarian 111% | OVCAR-3 ovarian 111% | HS 578T breast 117% | NCI/ADR-RES ovarian 95.6%

CCOC(=O)c1ccc[nH]1
inactive: SR leukemia 94.8% | RPMI-8226 leukemia 90.5% | OVCAR-8 ovarian 95.9% | OVCAR-5 ovarian 78.9% | OVCAR-4 ovarian 95.5% | SK-OV-3 ovarian 108% | IGROV1 ovarian 90.6% | OVCAR-3 ovarian 115% | HS 578T breast 95% | NCI/ADR-RES ovarian 95.2%

N#Cc1ccc(O)c(C2=NCC(c3ccc(-c4ccccc4)cc3)O2)c1 (stereo not given)
active: OVCAR-4 ovarian -1.03% | SK-OV-3 ovarian 3.28% | NCI/ADR-RES ovarian 5.24%
inactive: SR leukemia 23.7% | RPMI-8226 leukemia 23.8% | OVCAR-8 ovarian 16.6% | OVCAR-5 ovarian 38.7% | IGROV1 ovarian 13.7% | OVCAR-3 ovarian 22.7% | HS 578T breast 48.9%

CS(=O)(=O)Nc1cc(-c2ccc3ncnc(Nc4ccc(F)c(Cl)c4)c3c2)ccc1Cl
inactive: SR leukemia 35.1% | RPMI-8226 leukemia 37.4% | OVCAR-8 ovarian 52% | OVCAR-5 ovarian 53.9% | OVCAR-4 ovarian 52.5% | SK-OV-3 ovarian 17.7% | OVCAR-3 ovarian 36.3% | HS 578T breast 18.9% | NCI/ADR-RES ovarian 41.6%
active: IGROV1 ovarian -3.25%

Nc1cccc(-c2ccc(COc3ccc(CC4SC(=O)NC4=O)cc3)cc2)c1 (stereo not given)
inactive: SR leukemia 26.8% | RPMI-8226 leukemia 53.8% | OVCAR-8 ovarian 70.1% | OVCAR-5 ovarian 92.2% | OVCAR-4 ovarian 56.4% | SK-OV-3 ovarian 62.1% | IGROV1 ovarian 57.5% | OVCAR-3 ovarian 49.9% | HS 578T breast 59.8% | NCI/ADR-RES ovarian 47.1%

O=c1oc2c(cc1-c1ccccc1)c(=O)[nH]c1ccccc12
inactive: SR leukemia 108% | RPMI-8226 leukemia 101% | OVCAR-8 ovarian 95.7% | OVCAR-5 ovarian 103% | OVCAR-4 ovarian 99.6% | SK-OV-3 ovarian 105% | IGROV1 ovarian 103% | OVCAR-3 ovarian 112% | HS 578T breast 98.1% | NCI/ADR-RES ovarian 102%

COc1ccc(CNc2ccc3nc(NC(=O)CN4CCCCCC4)sc3c2)cc1
inactive: SR leukemia 93.5% | RPMI-8226 leukemia 55.6% | OVCAR-8 ovarian 87.8% | OVCAR-5 ovarian 95.5% | OVCAR-4 ovarian 62.3% | SK-OV-3 ovarian 103% | IGROV1 ovarian 107% | OVCAR-3 ovarian 101% | HS 578T breast 115% | NCI/ADR-RES ovarian 82.9%

Cc1cc(Cl)nc(N2CCN(CCNc3ccnc4cc(Cl)ccc34)CC2)n1
active: SR leukemia -7.81%
inactive: RPMI-8226 leukemia 13.5% | OVCAR-8 ovarian 61.5% | OVCAR-5 ovarian 66.6% | OVCAR-4 ovarian 40.1% | SK-OV-3 ovarian 56.9% | IGROV1 ovarian 61% | OVCAR-3 ovarian 60.7% | HS 578T breast 76.8% | NCI/ADR-RES ovarian 45.2%

COc1ccc(OC)c(Nc2nnc(-c3cc(OC)c(OC)c(OC)c3)o2)c1
inactive: SR leukemia 89.6% | RPMI-8226 leukemia 95.2% | OVCAR-8 ovarian 104% | OVCAR-5 ovarian 105% | OVCAR-4 ovarian 99.3% | SK-OV-3 ovarian 104% | IGROV1 ovarian 98.5% | OVCAR-3 ovarian 112% | HS 578T breast 107% | NCI/ADR-RES ovarian 94.4%

COc1ccc(C2CC(n3ccnc3)c3cc(OC)c(OC)c(OC)c32)cc1O (stereo not given)
inactive: SR leukemia 35.4% | RPMI-8226 leukemia 94.6% | OVCAR-8 ovarian 89.2% | OVCAR-5 ovarian 107% | OVCAR-4 ovarian 100% | SK-OV-3 ovarian 86.3% | IGROV1 ovarian 82.4% | OVCAR-3 ovarian 57.1% | HS 578T breast 85.4% | NCI/ADR-RES ovarian 93.9%

COc1cc(/C=C2\C(=O)N(CCCOc3cc(O)c4c(=O)cc(-c5ccccc5)oc4c3)c3ccccc32)cc(OC)c1O
inactive: SR leukemia 31.9% | RPMI-8226 leukemia 86.7% | OVCAR-8 ovarian 84.7% | OVCAR-5 ovarian 110% | OVCAR-4 ovarian 83.6% | SK-OV-3 ovarian 91.6% | IGROV1 ovarian 77.2% | OVCAR-3 ovarian 44.5% | HS 578T breast 70.4% | NCI/ADR-RES ovarian 64%

COc1ccc(C(=O)/C=C/c2ccccc2)cc1S(N)(=O)=O
inactive: SR leukemia 13.4% | RPMI-8226 leukemia 64.9% | OVCAR-8 ovarian 46.2% | OVCAR-5 ovarian 101% | OVCAR-4 ovarian 86.1% | SK-OV-3 ovarian 116% | IGROV1 ovarian 54.3% | OVCAR-3 ovarian 52.4% | HS 578T breast 74.4% | NCI/ADR-RES ovarian 79.3%

COc1ccc(C(O)c2cc3c(N)c(C(=O)Nc4cccc5ccccc45)sc3nc2C)cc1 (stereo not given)
inactive: SR leukemia 12.7% | RPMI-8226 leukemia 18.3% | OVCAR-8 ovarian 10.9% | OVCAR-5 ovarian 21.5% | OVCAR-4 ovarian 34.5% | SK-OV-3 ovarian 18.3%
active: IGROV1 ovarian 9.69% | OVCAR-3 ovarian 0.772% | HS 578T breast -9.07% | NCI/ADR-RES ovarian 4.32%

O=S(=O)(Nc1cc(Sc2nc3ccccc3s2)c(O)c2ccccc12)c1ccc2ccccc2c1
inactive: SR leukemia 100% | RPMI-8226 leukemia 88.5% | OVCAR-8 ovarian 75.3% | OVCAR-5 ovarian 111% | OVCAR-4 ovarian 77.8% | SK-OV-3 ovarian 101% | IGROV1 ovarian 101% | OVCAR-3 ovarian 82.6% | HS 578T breast 101% | NCI/ADR-RES ovarian 86.1%
